Values joined by “and” are separate entries in the source; they are usually repeats but may differ in a detail not shown here. Identical values can stand only once. About 2,000 (36%) of roughly 5,500 compounds were called active. Roughly 18% stayed inconclusive and do not appear here. Some of the results follow. Values without a mark were called inactive. Cut-off read from the data, not from the text of the source: active = normalized growth mostly below about 0.91 (no sharp cut-off); inconclusive = no clear call, values can overlap the other calls; inactive = mostly above about 0.92.
Assay: chemical genetic growth profiling, strain panel (AID 1159580);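 note: tested at 20 µM; growth read once vehicle control cultures reached saturation at 30 °C; 1 = growth at the plate median or of vehicle wells; lower values mean less growth of the strain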
Details: growth OD
[1] = S. cerevisiae deletion strains, locus YDL101C, strain DUN1, stronger effect = lower value
[2] = S. cerevisiae deletion strains, locus YHR030C, strain SLT2, stronger effect = lower value

Cc1nc(-c2ccccn2)[nH]c(=O)c1Cc1c(Cl)cccc1Cl
normalized growth (S. cerevisiae deletion strains, locus YAR019C, strain CDC15, stronger effect = lower value): 0.967
normalized growth (S. cerevisiae deletion strains, locus YBL105C, strain PKC1, stronger effect = lower value): 0.962
normalized growth (S. cerevisiae deletion strains, locus YBR135W, strain CKS1, stronger effect = lower value): 0.956
normalized growth (S. cerevisiae deletion strains, locus YBR136W, strain MEC1, stronger effect = lower value): 0.954
normalized growth (S. cerevisiae deletion strains, locus YBR160W, strain CDC28, stronger effect = lower value): 0.963
normalized growth (S. cerevisiae deletion strains, locus YDL017W, strain CDC7, stronger effect = lower value): 0.961
normalized growth (S. cerevisiae deletion strains, locus YDL028C, strain MPS1, stronger effect = lower value): 0.95
normalized growth [1]: 0.965
normalized growth (S. cerevisiae deletion strains, locus YDL108W, strain KIN28, stronger effect = lower value): 0.954
normalized growth (S. cerevisiae deletion strains, locus YDL132W, strain cdc53, stronger effect = lower value): 0.941
normalized growth (S. cerevisiae deletion strains, locus YDL214C, strain PRR2, stronger effect = lower value): 0.861
normalized growth (S. cerevisiae deletion strains, locus YDR052C, strain DBF4, stronger effect = lower value): 0.96
normalized growth (S. cerevisiae deletion strains, locus YDR054C, strain cdc34, stronger effect = lower value): 0.928
normalized growth (S. cerevisiae deletion strains, locus YDR226W, strain ADK1, stronger effect = lower value): 0.959
normalized growth (S. cerevisiae deletion strains, locus YDR477W, strain SNF1, stronger effect = lower value): 0.871
normalized growth (S. cerevisiae deletion strains, locus YER123W, strain YCK3, stronger effect = lower value): 0.726
normalized growth (S. cerevisiae deletion strains, locus YER133W, strain GLC7, stronger effect = lower value): 0.872
normalized growth (S. cerevisiae deletion strains, locus YFL009W, strain cdc4, stronger effect = lower value): 0.965
normalized growth (S. cerevisiae deletion strains, locus YFL029C, strain CAK1, stronger effect = lower value): 0.957
normalized growth (S. cerevisiae deletion strains, locus YFR003C, strain YPI1, stronger effect = lower value): 0.959
normalized growth (S. cerevisiae deletion strains, locus YFR019W, strain FAB1, stronger effect = lower value): 0.906
normalized growth (S. cerevisiae deletion strains, locus YFR028C, strain CDC14, stronger effect = lower value): 0.972
normalized growth (S. cerevisiae deletion strains, locus YGR040W, strain KSS1, stronger effect = lower value): 0.859
normalized growth (S. cerevisiae deletion strains, locus YGR052W, strain FMP48, stronger effect = lower value): 0.871
normalized growth (S. cerevisiae deletion strains, locus YGR092W, strain DBF2, stronger effect = lower value): 0.762
normalized growth [2]: 0.985
normalized growth (S. cerevisiae deletion strains, locus YHR079C, strain IRE1, stronger effect = lower value): 0.842
normalized growth (S. cerevisiae deletion strains, locus YHR082C, strain KSP1, stronger effect = lower value): 0.893
normalized growth (S. cerevisiae deletion strains, locus YHR205W, strain SCH9, stronger effect = lower value): 0.939
normalized growth (S. cerevisiae deletion strains, locus YIL147C, strain SLN1, stronger effect = lower value): 0.946
normalized growth (S. cerevisiae deletion strains, locus YJL095W, strain BCK1, stronger effect = lower value): 0.892
normalized growth (S. cerevisiae deletion strains, locus YJL128C, strain PBS2, stronger effect = lower value): 0.928
normalized growth (S. cerevisiae deletion strains, locus YJL157C, strain FAR1, stronger effect = lower value): 0.823
normalized growth (S. cerevisiae deletion strains, locus YJR016C, strain ILV3, stronger effect = lower value): 0.952
normalized growth (S. cerevisiae deletion strains, locus YJR066W, strain TOR1 (second series), stronger effect = lower value): 0.769
normalized growth (S. cerevisiae deletion strains, locus YJR066W, strain TOR1, stronger effect = lower value): 0.864
normalized growth (S. cerevisiae deletion strains, locus YKL048C, strain ELM1, stronger effect = lower value): 0.941
normalized growth (S. cerevisiae deletion strains, locus YKL067W, strain YNK1, stronger effect = lower value): 0.881
normalized growth (S. cerevisiae deletion strains, locus YKL101W, strain HSL1, stronger effect = lower value): 0.853
normalized growth (S. cerevisiae deletion strains, locus YKL193C, strain SDS22, stronger effect = lower value): 0.951
normalized growth (S. cerevisiae deletion strains, locus YKL203C, strain TOR2, stronger effect = lower value): 0.899
normalized growth (S. cerevisiae deletion strains, locus YLR113W, strain HOG1, stronger effect = lower value): 0.837 (active)
normalized growth (S. cerevisiae deletion strains, locus YLR133W, strain CKI1, stronger effect = lower value): 0.889
normalized growth (S. cerevisiae deletion strains, locus YLR403W, strain SFP1, stronger effect = lower value): 0.858
normalized growth (S. cerevisiae deletion strains, locus YML070W, strain DAK1, stronger effect = lower value): 0.84
normalized growth (S. cerevisiae deletion strains, locus YMR001C, strain CDC5, stronger effect = lower value): 0.956
normalized growth (S. cerevisiae deletion strains, locus YMR205C, strain PFK2 (second series), stronger effect = lower value): 0.876
normalized growth (S. cerevisiae deletion strains, locus YMR277W, strain FCP1, stronger effect = lower value): 0.952
normalized growth (S. cerevisiae deletion strains, locus YNL006W, strain LST8, stronger effect = lower value): 0.952
normalized growth (S. cerevisiae deletion strains, locus YNL020C, strain ARK1, stronger effect = lower value): 0.845
normalized growth (S. cerevisiae deletion strains, locus YNL161W, strain CBK1, stronger effect = lower value): 0.958
normalized growth (S. cerevisiae deletion strains, locus YNL183C, strain NPR1, stronger effect = lower value): 0.9
normalized growth (S. cerevisiae deletion strains, locus YNL207W, strain RIO2, stronger effect = lower value): 0.951
normalized growth (S. cerevisiae deletion strains, locus YNL222W, strain SSU72, stronger effect = lower value): 0.956
normalized growth (S. cerevisiae deletion strains, locus YNL307C, strain MCK1 (second series), stronger effect = lower value): 0.843
normalized growth (S. cerevisiae deletion strains, locus YOL078W, strain AVO1, stronger effect = lower value): 0.964
normalized growth (S. cerevisiae deletion strains, locus YOL136C, strain PFK27, stronger effect = lower value): 0.866
normalized growth (S. cerevisiae deletion strains, locus YOR061W, strain CKA2, stronger effect = lower value): 0.827
normalized growth (S. cerevisiae deletion strains, locus YOR119C, strain RIO1, stronger effect = lower value): 0.887
normalized growth (S. cerevisiae deletion strains, locus YOR231W, strain MKK1, stronger effect = lower value): 0.86
normalized growth (S. cerevisiae deletion strains, locus YOR329C, strain SCD5, stronger effect = lower value): 0.958
normalized growth (S. cerevisiae deletion strains, locus YPL031C, strain PHO85, stronger effect = lower value): 0.869
normalized growth (S. cerevisiae deletion strains, locus YPL153C, strain RAD53, stronger effect = lower value): 0.805
normalized growth (S. cerevisiae deletion strains, locus YPL204W, strain HRR25, stronger effect = lower value): 0.84
normalized growth (S. cerevisiae deletion strains, locus YPL209C, strain IPL1, stronger effect = lower value): 0.956
normalized growth (S. cerevisiae deletion strains, locus YPL256C, strain CLN2, stronger effect = lower value): 0.94
normalized growth (S. cerevisiae deletion strains, locus YPR025C, strain CCL1, stronger effect = lower value): 0.964
normalized growth (S. cerevisiae deletion strains, locus YPR106W, strain ISR1, stronger effect = lower value): 0.985
normalized growth (S. cerevisiae deletion strains, locus YPR111W, strain DBF20, stronger effect = lower value): 0.973
normalized growth (S. cerevisiae deletion strains, strain NNK1, stronger effect = lower value): 0.96
normalized growth (S. cerevisiae deletion strains, strain TSCII, stronger effect = lower value): 0.949

Cc1cc(=O)[nH]c(-c2ccccn2)n1
normalized growth (S. cerevisiae deletion strains, locus YAL013W, strain DEP1, stronger effect = lower value): 1.01 and 0.994
normalized growth (S. cerevisiae deletion strains, locus YBR229C, strain ROT2, stronger effect = lower value): 1.01
normalized growth (S. cerevisiae deletion strains, locus YCL061C, strain MRC1, stronger effect = lower value): 1 and 0.995
normalized growth [1]: 0.994
normalized growth (S. cerevisiae deletion strains, locus YDL134C, strain PPH21, stronger effect = lower value): 1.02
normalized growth (S. cerevisiae deletion strains, locus YDR150W, strain NUM1, stronger effect = lower value): 0.912 and 1.02
normalized growth (S. cerevisiae deletion strains, locus YEL061C, strain CIN8, stronger effect = lower value): 0.993 and 1.01
normalized growth (S. cerevisiae deletion strains, locus YGR078C, strain PAC10, stronger effect = lower value): 1 and 1.01
normalized growth (S. cerevisiae deletion strains, locus YGR229C, strain SMI1, stronger effect = lower value): 1.02
normalized growth [2]: 1.02 and 1.03
normalized growth (S. cerevisiae deletion strains, locus YHR087W, strain rtc3, stronger effect = lower value): 1.01
normalized growth (S. cerevisiae deletion strains, locus YJR043C, strain POL32, stronger effect = lower value): 1.01
normalized growth (S. cerevisiae deletion strains, locus YJR075W, strain HOC1, stronger effect = lower value): 1.04 and 1.01
normalized growth (S. cerevisiae deletion strains, locus YLR039C, strain RIC1, stronger effect = lower value): 0.993 and 1.05
normalized growth (S. cerevisiae deletion strains, locus YLR058C, strain SHM2 (second series), stronger effect = lower value): 1.01 and 1.02
normalized growth (S. cerevisiae deletion strains, locus YLR085C, strain ARP6, stronger effect = lower value): 0.91 and 1.03
normalized growth (S. cerevisiae deletion strains, locus YLR262C, strain YPT6, stronger effect = lower value): 0.993 and 1.02
normalized growth (S. cerevisiae deletion strains, locus YML094W, strain GIM5, stronger effect = lower value): 0.965 and 1.01
normalized growth (S. cerevisiae deletion strains, locus YMR219W, strain ESC1, stronger effect = lower value): 1.01
normalized growth (S. cerevisiae deletion strains, locus YMR263W, strain SAP30, stronger effect = lower value): 0.943 and 0.992
normalized growth (S. cerevisiae deletion strains, locus YMR307W, strain GAS1, stronger effect = lower value): 1.07
normalized growth (S. cerevisiae deletion strains, locus YNL153C, strain GIM3, stronger effect = lower value): 1 and 0.995
normalized growth (S. cerevisiae deletion strains, locus YNL298W, strain CLA4 (second series), stronger effect = lower value): 0.986 and 1.02
normalized growth (S. cerevisiae deletion strains, locus YNL322C, strain KRE1, stronger effect = lower value): 1.01 and 1
normalized growth (S. cerevisiae deletion strains, locus YNR030W, strain Alg12, stronger effect = lower value): 1.02
normalized growth (S. cerevisiae deletion strains, locus YOL006C, strain TOP1, stronger effect = lower value): 1.09
normalized growth (S. cerevisiae deletion strains, locus YPL055C, strain LGE1, stronger effect = lower value): 0.936 and 1
normalized growth (S. cerevisiae deletion strains, locus YPL241C, strain CIN2, stronger effect = lower value): 1.03
normalized growth (S. cerevisiae deletion strains, locus YPR135W, strain CTF4, stronger effect = lower value): 0.997 and 1.01
normalized growth (S. cerevisiae strains, strain wild type, stronger effect = lower value): 1.01

From PubChem BioAssay AID1159580 (chemical genetic matrix, 2015)
